Reference: PubChem BioAssay (NCATS)
Inconclusive results are not listed. Values without a mark were called inactive. Active and inactive are the calls of the source. The call rests on the fitted dose curve; in most records, active means well fitted cell-killing curve with a large enough effect; inconclusive means small, poorly fitted or top-dose-only effect; inactive means flat fitted curve, though single readings scatter.

Experiment: Cell Viability - LYMP1-002 - Assay at 40 hr (AID 994); further: nearly all actives have a fitted effect of over 60% in size;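 on viability change, negative = cytotoxic: 0% = DMSO only and full inhibition = 92 µM tetraoctylammonium bromide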
Details: LYMP1-002 lymphoblastoid cell viability; series mostly up to 92.2 µM; viability change, negative = cytotoxic: at the top concentration
Text: NIH Chemical Genomics Center [NCGC]
NIH Molecular Libraries Screening Centers Network [MLSCN]
National Institutes of Environmental Health Sciences [NIEHS]
National Toxicology Program [NTP]
We have developed a 1536-well cell-based assay for quantitative high throughput screening (qHTS) against a number of cell lines to determine in vitro cytotoxicity of small molecules. This particular assay uses a human lymphoblastoid cell line (LYMP1-002) purchased from Coriell Institute for Medical Research.
NCGC Assay Protocol Summary:
The CellTiter-Glo luminescent cell viability assay (Promega) is a homogeneous method to measure the number of viable cells in culture. The end point readout of this assay is based on quantitation of intracellular ATP, an indicator of metabolic activity, using the luciferase reaction. Luciferase catalyzes the oxidation of beetle Luciferin to oxyluciferin and light in the presence of ATP. The luminescent signal is proportional to amount of ATP present.
Using the CellTiter-Glo luminescent cell viability assay, the amount of cellular ATP was measured in the lymphoblastoid cell line with complete culture medium following compound treatment for 40 hours. The assay was performed in opaque white Kalypsys 1536-well plates. In the screen, tetraoctylammonium bromide was used as positive control. Library compounds were measured for their ability to cause acute toxicity in the cell line, as reflected by a decrease in intracellular ATP levels, in a concentration-dependent manner. […] AC50 values were determined from concentration-response data modeled with the standard Hill equation.
qHTS protocol for CellTiter Glo lymphoblastoid cellular assay
[Step] [Parameter] [Value] [Description]
1. Reagent; 5 uL; 2500 lymphoblastoid cells/well
2. Time; 5 hr; 37 C incubation
4. Controls; 23 nL; Tetraoctylammonium bromide 6.4pM to 92 uM
5. Time; 40 hr; 37 C incubation
6. Reagent; 5 uL; CellTiter Glo reagent
7. Time; 30 min; Room Temperature
8. Detection; Luminescence; Viewlux plate reader
Keywords: cell viability, cytotoxicity, lymphoblastoid cell line, luminescence, NTPHTS, NTPHTS_NCGC, NIEHS, DSSTox, MLSMR, MLSCN, NIH Roadmap, qHTS, NCGC
Potency means the concentration at half of the fitted maximal effect.

Structure (SMILES) | viability change, negative = cytotoxic [%] | Potency
Cc1cc(NS(=O)(=O)c2ccc(N)cc2)no1 | 6.75 | –
NNC(=O)c1ccncc1 | -3.73 | –
C[C@]12C=CC(=O)C=C1CC[C@@H]1[C@@H]2C(=O)C[C@@]2(C)[C@H]1CC[C@]2(O)C(=O)CO | -3.64 | –
N=C(N)c1ccc(OCCCCCOc2ccc(C(=N)N)cc2)cc1 | – | 50.1 µM (active)
Cc1ncc([N+](=O)[O-])n1CCO | -4.12 | –
CC1=NN(c2ccccc2)C(=O)C1 | -12.4 | –
NC(N)=NC(N)=NCCc1ccccc1 | -20.9 | –
Cc1ccnc2c1NC(=O)c1cccnc1N2C1CC1 | -12.4 | –
CN(C)c1ccc(C(=C2C=CC(=[N+](C)C)C=C2)c2ccc(N(C)C)cc2)cc1 | – | 3.98 µM (active)
CCc1cc(C(N)=S)ccn1 | -5.99 | –
COc1ccc2cc3[n+](cc2c1OC)CCc1cc2c(cc1-3)OCO2 | -29.4 | –
O=C(N[C@H](CO)[C@H](O)c1ccc([N+](=O)[O-])cc1)C(Cl)Cl | -8.59 | –
Cc1noc(NS(=O)(=O)c2ccc(N)cc2)c1C | -1.79 | –
Cc1nnc(NS(=O)(=O)c2ccc(N)cc2)s1 | -2.95 | –
O=C(O)c1cc(=O)[nH]c(=O)[nH]1 | -5.64 | –
